Measured values as given in ChEMBL document CHEMBL4513152, “CO-ADD screening of Yantai University (China) compounds”.
Potency and affinity values are given separately.

Tests used:
Klebsiella pneumoniae = conditions: Concentration 32 ug.mL-1; ASSAY_TEST Inhibition of Bacterial Growth; detection method Absorption (OD600); MEDIA CAMHB; plate type 384well; NBS; CORNING #3640; time 18 hr
Candida albicans = conditions: 32 ug/mL
Cryptococcus neoformans = conditions: Concentration 32 ug.mL-1; ASSAY_TEST Inhibition of Fungal Growth; detection method Resazurin; Absorption (OD600-OD570); plate type 384well; NBS; CORNING #3640

| Compound | Inhibition (Klebsiella pneumoniae) | Inhibition (Candida albicans) | Inhibition (Cryptococcus neoformans) |
| --- | --- | --- | --- |
| CC(=O)O[C@H]1C[C@@]2(C)C(C[C@@H](O)C3[C@@]4(C)CC[C@@H](OC(=O)c5ccccc5C(=O)OCCc5ccc(OCCO[N+](=O)[O-])cc5)[C@@H](C)C4CC[C@@]32C)/C1=C(\CCC=C(C)C)C(=O)OCc1ccccc1 (stereo partly drawn) | 4.99% | -0.23% | -57.39% |
| CC(=O)O[C@H]1C[C@@]2(C)C(C[C@@H](O)C3[C@@]4(C)CC[C@@H](OC(=O)CCC(=O)OCCc5ccc(OCCO[N+](=O)[O-])cc5)[C@@H](C)C4CC[C@@]32C)/C1=C(\CCC=C(C)C)C(=O)OCc1ccccc1 (stereo partly drawn) | 3.49% | -4.49% | -89.71% |
| CC(=O)O[C@H]1C[C@@]2(C)C(C[C@@H](O)C3[C@@]4(C)CC[C@@H](O)[C@@H](C)C4CC[C@@]32C)/C1=C(\CCC=C(C)C)C(=O)On1nnc2ccccc21 (stereo partly drawn) | -4.91% | 3.88% | -40.31% |
| CC(=O)O[C@H]1C[C@@]2(C)C(C[C@@H](O)C3[C@@]4(C)CC[C@@H](OC(=O)c5ccccc5C(=O)Oc5ccc(CCO[N+](=O)[O-])cc5)[C@@H](C)C4CC[C@@]32C)/C1=C(\CCC=C(C)C)C(=O)OCc1ccccc1 (stereo partly drawn) | 0.97% | -5.71% | -72.43% |
| CC(=O)O[C@H]1C[C@@]2(C)C(C[C@@H](O)C3[C@@]4(C)CC[C@@H](O)[C@@H](C)C4CC[C@@]32C)/C1=C(\CCC=C(C)C)C(=O)OCc1ccccc1 (stereo partly drawn) | 15.54% | -0.49% | -62.82% |
| CC(=O)O[C@H]1C[C@@]2(C)C(C[C@@H](O)C3[C@@]4(C)CC[C@@H](OC(=O)CCCCO[N+](=O)[O-])[C@@H](C)C4CC[C@@]32C)/C1=C(\CCC=C(C)C)C(=O)OCc1ccccc1 (stereo partly drawn) | 6.42% | -3.76% | -91.73% |
